# Values of other authors, collected in PubChem BioAssay AID977611.
# Where a name gives a salt, the structure may show the parent alone. The campaign covered roughly 3,900 compounds. About 3,900 (100%) were called active. Cut-off not given; nearly all actives show Kd up to about 4200 µM. So high a share suggests a set chosen from earlier hits. The list shows a part of the results. Bridge positions count the residues as written; N and C are the ends. Where a SMILES comes first, the peptide text is derived from it. Non-standard residues stand in square brackets, D forms with d. Square brackets hold non-standard residues; d marks the D form. Residues, ends and D or L forms follow the SMILES beside them. Peptide text beside a SMILES is read from it. [ ]: non-standard residue; d: D form. * marks the point of attachment. Orn(CH(NH2)2) = NC(N)NCCC[C@H](N)C(=O)O; Tfa = O=C(C(F)(F)F)*
# Assay: PubChem AID 977611
# Settings: PDB protein-ligand complexes, literature Kd
compound,measurement,setting,value
NC(=NCC[C@H](N)C(=O)O)NO,Kd,"protein: Arginase, PDB entry 4q3u",0.36 µM (active)
CC[C@H](C)[C@H](NC(=O)[C@@H](NC(=O)[C@H](Cc1ccc(O)cc1)NC(=O)[C@H](C)N)[C@@H](C)O)C(=O)N[C@@H](CS)C(=O)N[C@@H](C)C(=O)NCC(=O)N[C@H](C(=O)N[C@@H](CCC(N)=O)C(=O)N[C@H](C(=O)N[C@@H](CC(=O)O)C(=O)N1CCC[C@H]1C(=O)O)[C@@H](C)O)[C@@H](C)O (H-AYTICAGTQTDP-OH),Kd,"protein: Dynein light chain 1, cytoplasmic LC8, PDB entry 4qh7",1.14 µM (active)
CC[C@H](C)[C@H](NC(=O)[C@H](CC(N)=O)NC(=O)[C@@H](N)Cc1ccccc1)C(=O)N[C@H](C(=O)NCC(=O)N[C@H](C(=O)N[C@H](C(=O)N[C@@H](Cc1ccc(O)cc1)C(=O)N1CCC[C@H]1C(=O)O)[C@@H](C)O)[C@@H](C)O)C(C)C (H-FNIVGTTYP-OH),Kd,"protein: Gephyrin GephE, PDB entry 4tk2",190 µM (active)
H-FNIVGTTYPC-OH,Kd,"protein: Gephyrin GephE, PDB entry 4u90",0.288 µM (active)
CC[C@H](C)[C@H](NC(=O)[C@@H](NC(=O)[C@@H](NC(=O)[C@H](CCCCN)NC(=O)[C@H](CC(=O)O)NC(=O)[C@@H](N)C(C)C)C(C)C)C(C)C)C(=O)N[C@@H](CC(N)=O)C(=O)N1CCC[C@H]1C(=O)N[C@@H](Cc1ccc(O)cc1)C(=O)N[C@@H](Cc1ccccc1)C(=O)NCC(=O)O (H-VDKVVINPYFG-OH),Kd,"protein: Malcavernin CCM2 PTB domain, PDB entry 4wj7",13 µM (active)
CC[C@H](C)[C@H](NC(=O)[C@H](CO)NC(=O)[C@@H](N)Cc1ccccc1)C(=O)N[C@H](C(=O)NCC(=O)N[C@H](C(=O)N[C@@H](CC(C)C)C(=O)N[C@@H](Cc1ccc(O)cc1)C(=O)N1CCC[C@H]1C(=O)O)[C@@H](C)O)C(C)C (H-FSIVGTLYP-OH),Kd,"protein: Gephyrin GephE, PDB entry 4tk3",8 µM (active)
same,Kd,"protein: Gephyrin GephE, PDB entry 4tk4",8 µM (active)
CC[C@H](C)[C@H](NC(=O)[C@H](CC(N)=O)NC(=O)[C@@H](N)Cc1ccccc1)C(=O)N[C@H](C(=O)NCC(=O)N[C@H](C(=O)N[C@H](C(=O)N[C@@H](Cc1ccc(O)cc1)C(=O)N1CCC[C@H]1C(=O)N[C@H](C(=O)N[C@@H](CC(N)=O)C(=O)O)[C@@H](C)CC)[C@@H](C)O)[C@@H](C)O)C(C)C (H-FNIVGTTYPIN-OH),Kd,"protein: Gephyrin GephE, PDB entry 4tk1",190 µM (active)
NC(N)=NCCC[C@@H](C(=O)O)N1[C@@H](C(=O)O)CC[C@@H]1O,Kd,"protein: Nopaline-binding periplasmic protein NocT-M117N, PDB entry 4pp0",39.9 µM (active)
NC(N)=NCCC[C@@H](C(=O)O)N1[C@H](O)CC[C@@H]1C(=O)O,Kd,"protein: Nopaline-binding periplasmic protein NocT WT, PDB entry 4pow",0.5 µM (active)
C[N+](C)(C)CCO[P+](O)(O)O,Kd,"protein: Ficolin-2, PDB entry 4nyt",4100 µM (active)
CC(O)C1C(=O)[C@H]2[C@@H]3c4c[nH]c5cccc(c45)C[C@@H]3C(C)(C)N2C1=O (some centres not stated),Kd,"protein: Sarcoplasmic/endoplasmic reticulum calcium ATPase 1, PDB entry 2EAS",0.007 µM (active)
CC(=O)N[C@H]1[C@H](O[C@H]2[C@H](O)[C@@H](O)CN[C@@H]2CO)O[C@H](CO)[C@@H](O[C@@H]2O[C@H](CO)[C@@H](O[C@@H]3O[C@H](CO)[C@@H](O)[C@H](O)[C@H]3NC(C)=O)[C@H](O)[C@H]2NC(C)=O)[C@@H]1O,Kd,"protein: Lysozyme C, PDB entry 4hp0",0.76 µM (active)
CC(=O)N[C@H]1[C@H](O[C@H]2[C@H](O)[C@@H](O)CN[C@@H]2CO)O[C@H](CO)[C@@H](O[C@@H]2O[C@H](CO)[C@@H](O)[C@H](O)[C@H]2NC(C)=O)[C@@H]1O,Kd,"protein: Lysozyme C, PDB entry 4hpi",14.2 µM (active)
OC[C@H]1O[C@@H](O)[C@H](O)[C@@H](O)[C@@H]1S[C@@H]1O[C@@H](CO[P+](O)(O)O)[C@@H](O)[C@H](O)[C@H]1O,Kd,"protein: 6-phospho-beta-glucosidase, PDB entry 4ipn",409 µM (active)
O[C@@H]1[C@H](O)[C@@H](CO[P+](O)(O)O)O[C@@H]1O,Kd,"protein: Transcriptional regulator LsrR, PDB entry 4l5j",1000 µM (active)
same,Kd,"protein: Transcriptional regulator LsrR, PDB entry 4l51",995 µM (active)
CO[C@H]1O[C@H](CO)[C@@H](O)[C@H](O)[C@@H]1S[C@H]1O[C@H](CO)[C@@H](O)[C@H](O)[C@@H]1O,Kd,"protein: MANNOSYL-OLIGOSACCHARIDE 1,2-ALPHA-MANNOSIDASE, PDB entry 4ayp",0.755 µM (active)
O=C1OC[C@@H](O[C@@H]2OC[C@@H](O[C@@H]3OC[C@@H](O)[C@H](O)[C@H]3O)[C@H](O)[C@H]2O)[C@H](O)[C@H]1O,Kd,"protein: Selenomethionine XBP1, PDB entry 4g68",0.012 µM (active)
CC(C)[C@@H]1NC(=O)[C@H](Cc2c[nH]cn2)NC(=O)[C@H](Cc2ccc(O)cc2)NC(=O)[C@H]([C@@H](C)O)NC(=O)[C@H](Cc2c[nH]cn2)NC(=O)[C@H](Cc2ccc(O)cc2)NC(=O)CSC[C@@H](C(N)=O)NC(=O)[C@H](Cc2ccc(O)cc2)NC(=O)[C@H](Cc2ccc(O)cc2)NC(=O)[C@H](CC(N)=O)NC(=O)[C@H]([C@@H](C)O)NC(=O)[C@H](CCCN=C(N)N)NC(=O)[C@H](CCCN=C(N)N)NC(=O)[C@H](CCCCNC(=O)C(F)(F)F)NC1=O ({CH2CO}-YHTYHVK(Tfa)RRTNYYC-NH2; thioether N-14),Kd,"protein: NAD-dependent protein deacetylase sirtuin-2, SIRT2, PDB entry 4l3o",1 µM (active)
Cc1noc(C)c1-c1ccc(-c2[nH]c3cncc[n+]3c2NC(C)(C)C)cc1,Kd,"protein: Bromodomain-containing protein 4 BRD4, PDB entry 4wiv",0.55 µM (active)
CC(=O)N[C@@H](CO)C(=O)N[C@@H](Cc1cnc[nH]1)C(=O)N[C@H](C(=O)N[C@@H](C)C(=O)N[C@H](C(=O)N[C@@H](CCC(=O)O)C(=O)N[C@@H](CC(N)=O)C(=O)N[C@@H](C)C(=O)N[C@@H](CC(C)C)C(=O)O)C(C)C)C(C)C,Kd,"protein: HLA class I histocompatibility antigen, B-39 alpha chain, PDB entry 4o2c",0.01 µM (active)
CC(=O)N[C@@H](Cc1ccccc1)C(=O)N[C@@H](Cc1cnc[nH]1)C(=O)N[C@H](C(=O)N[C@@H](C)C(N)=O)[C@@H](C)O (Ac-FHTA-NH2),Kd,"protein: DNA REPAIR AND RECOMBINATION PROTEIN RADA, PDB entry 4b3b",250 µM (active)
CC[C@H](C)[C@H](NC(=O)[C@H](CCC(=O)O)NC(=O)[C@H](Cc1cnc[nH]1)NC(=O)[C@@H](NC(=O)[C@@H](NC(=O)[C@H](CO)NC(C)=O)[C@@H](C)O)C(C)C)C(=O)N[C@@H](CC(C)C)C(=O)N[C@@H](CO)C(=O)N[C@@H](CCCCN)C(=O)N[C@@H](CC(C)C)C(=O)N[C@@H](CO)C(=O)O (Ac-STVHEILSKLS-OH),Kd,"protein: S100A10, PDB entry 1bt6",2 µM (active)
CC(C)[C@H](N)C(=O)N[C@@H](CCC(=O)O)C(=O)N[C@@H](CCC(N)=O)C(=O)N[C@@H](Cc1cnc[nH]1)C(=O)N[C@@H](Cc1cnc[nH]1)C(=O)N[C@@H](CCCNC(N)N)C(=O)N[C@@H](CCCNC(N)N)C(=O)N[C@H](C(=O)N[C@@H](CC(=O)O)C(=O)N[C@@H](CC(N)=O)C(=O)N[C@@H](CC(=O)O)C(=O)O)[C@@H](C)O (H-VEQHH[Orn(CH(NH2)2)][Orn(CH(NH2)2)]TDND-OH),Kd,"protein: 13F6-1-2 Fab fragment heavy chain, PDB entry 2qhr",0.041 µM (active)
CC(C)[C@H](NC(=O)[C@H](CCC(=O)O)NC(=O)[C@H](C)NC(=O)[C@H](CCCNC(N)N)NC(=O)[C@H](C)N)C(=O)N[C@@H](Cc1cnc[nH]1)C(=O)O (H-A[Orn(CH(NH2)2)]AEVH-OH),Kd,"protein: WD repeat-containing protein 5, PDB entry 3emh",0.14 µM (active)
CC(=O)NCC(=O)N[C@@H](CO)C(=O)N[C@@H](C)C(=O)N[C@@H](CCCNC(N)N)C(=O)N[C@@H](C)C(=O)N[C@@H](CCC(=O)O)C(=O)N[C@H](C(=O)N[C@@H](Cc1cnc[nH]1)C(=O)N[C@@H](CC(C)C)C(=O)O)C(C)C (Ac-GSA[Orn(CH(NH2)2)]AEVHL-OH),Kd,"protein: WD repeat-containing protein 5, PDB entry 3eg6",1.7 µM (active)
CC[C@H](C)[C@H](NC(=O)[C@H](CCC(=O)O)NC(=O)[C@H](C)NC(=O)[C@H](CCC(N)=O)NC(=O)[C@H](CO)NC(=O)[C@H](CC(C)C)NC(=O)[C@@H](NC(=O)[C@@H](N)CO)[C@@H](C)CC)C(=O)N[C@@H](CC(=O)O)C(=O)N[C@@H](C)C(=O)N[C@@H](CC(C)C)C(=O)N[C@@H](CC(C)C)C(=O)N[C@@H](CC(N)=O)C(=O)O (H-SILSQAEIDALLN-OH),Kd,"protein: double mutant Chemotaxis protein cheYD13K Y106W, PDB entry 1u8t",55 µM (active)
CC[C@H](C)[C@H](NC(=O)[C@H](CC(C)C)NC(=O)[C@H](CCCCN)NC(=O)[C@H](CCC(N)=O)NC(=O)[C@@H](N)CCC(=O)O)C(=O)N[C@@H](CO)C(=O)N[C@@H](CCC(=O)O)C(=O)N[C@@H](CCC(=O)O)C(=O)N[C@@H](CC(=O)O)C(=O)N[C@@H](CC(C)C)C(=O)N[C@@H](CC(N)=O)C(=O)O (H-EQKLISEEDLN-OH),Kd,"protein: Monoclonal anti-c-myc antibody 9E10, PDB entry 2or9",0.5 µM (active)
H-SEAAASTAVVIA-OH,Kd,"protein: human antithrombin, PDB entry 1br8",18 µM (active)
Cn1c(CNc2ccc(C(=N)N)cc2)nc2cc(C(=O)N(CCC(=O)O)c3ccccn3)ccc21,Kd,"protein: humanized anti dabigatran Fab, PDB entry 4jn2",2.1e-06 µM (active)
CCC1=CNN2C(NCc3ccc[n+]([O-])c3)CC(N3CCCC[C@H]3CCO)NC12 (some centres not stated),Kd,"protein: Bromodomain testis-specific protein, PDB entry 4kcx",37 µM (active)
CCCCCCCC(=O)O[C@@H]1[C@@H](OC(=O)[C@@H](C)CC)[C@@H](C)[C@H]2[C@H]1[C@@](C)(OC(C)=O)C[C@H](O[C@@H](O)CCC)[C@@]1(O[C@H](O)CCC)[C@H]2O[C@@H](O)[C@@]1(C)O,Kd,"protein: SERCA1a, PDB entry 4j2t",0.011 µM (active)
CC(C)C[C@H](NC(=O)CNC(=O)[C@H](CC(C)C)NC(=O)[C@@H](NC(=O)[C@H](CC(C)C)NC(=O)[C@H](CCC(N)=O)NC(=O)[C@@H](N)CCCNC(N)N)C(C)C)C(=O)O (HELM PEPTIDE1{[NC(N)NCCC[C@H](N)C(=O)[*:2]].Q.L.V.L.G.L}$$$$V2.0),Kd,"protein: DNA polymerase III, PDB entry 1ok7",1.2 µM (active)
CSCC[C@H](NC(=O)[C@H](CC(C)C)NC(=O)[C@H](C)NC(=O)[C@@H](NC(=O)[C@H](CC(N)=O)NC(=O)[C@H](CO)NC(=O)CNC(=O)[C@H](CCCNC(N)N)NC(=O)[C@H](CCCNC(N)N)NC(=O)[C@H](CCC(=O)O)NC(=O)[C@H](CCC(N)=O)NC(=O)[C@H](CC(C)C)NC(=O)[C@@H](N)CCCNC(N)N)C(C)C)C(=O)N[C@@H](CC(C)C)C(=O)N[C@@H](CC(=O)O)C(=O)N[C@@H](CS)C(=O)O (H-[Orn(CH(NH2)2)]LQE[Orn(CH(NH2)2)][Orn(CH(NH2)2)]GSNVALMLDC-OH),Kd,"protein: Mitogen-activated protein kinase 1, PDB entry 2gph",5 µM (active)
CC[C@H](C)[C@H](NC(=O)[C@H](CCSC)NC(=O)CNC(=O)[C@H](CCCNC(N)N)NC(=O)[C@@H](N)CCC(N)=O)C(=O)O (H-Q[Orn(CH(NH2)2)]GMI-OH),Kd,"protein: Response regulator aspartate phosphatase F, PDB entry 4i9c",3.1 µM (active)
CC[C@H](C)[C@H](NC(=O)[C@H](CC(=O)O)NC(=O)[C@H](CCC(=O)O)NC(=O)[C@H](CC(C)C)NC(=O)CNC(=O)[C@H](C)NC(=O)[C@H](C)N)C(=O)N[C@H](C(=O)N[C@@H](CCCNC(N)N)C(=O)N[C@@H](CCCCN)C(=O)N[C@@H](C)C(=O)N[C@@H](CC(C)C)C(=O)N[C@@H](CCSC)C(=O)NCC(=O)N[C@H](C=O)CO)[C@@H](C)CC (H-AAGLEDII[Orn(CH(NH2)2)]KALMGS-aldehyde),Kd,"protein: Glucocorticoid receptor, PDB entry 3h52",14 µM (active)
